Potency and affinity values are given separately. Records with an inconclusive call do not appear. The source made the active and inactive calls. No rule for the calls is given here.

The experiment is described as follows: OVCAR-3 cell viability loss – plate reader, dry powder samples, PAX8 inhibitor project, dose response (AID 743044). The following applies: NIH:OVCAR-3 ovarian cancer cell viability; max activity: at 35 µM, stronger effect = lower value unless noted; series mostly up to 50 µM.
For the molecule `C[C@@H]1CCCCO[C@H](CN(C)C(=O)Nc2ccc(C(F)(F)F)cc2)[C@H](C)CN([C@@H](C)CO)C(=O)c2cc(NS(=O)(=O)c3ccc(Cl)cc3)ccc2O1`, the max activity was -7.31% (inactive).
On to `C[C@H](O)C#Cc1cnc2c(c1)C(=O)N([C@H](C)CO)C[C@H](C)[C@H](CN(C)Cc1ccc(-c3ccccc3)cc1)O2`, for which the max activity was 9.01% [at 0.26 µM, stronger effect = lower value] (inactive).
In the case of `Cc1ccc(S(=O)(=O)N(C)C[C@@H]2Oc3cc(C#Cc4ccncc4)ccc3S(=O)(=O)N([C@@H](C)CO)C[C@H]2C)cc1` it was -28.9% [at 16 µM, stronger effect = lower value] (inactive); in that of `O=C(C[C@@H]1C[C@H]2c3cc(NC(=O)C4CCOCC4)ccc3O[C@H]2[C@H](CO)O1)NCc1ccc(Oc2ccccc2)cc1`, -20% [at 8 µM, stronger effect = lower value] (inactive); in that of `C[C@@H]1CCCCO[C@@H](CN(C)Cc2ccc(C(F)(F)F)cc2)[C@H](C)CN([C@H](C)CO)C(=O)c2cc(NS(=O)(=O)c3ccc(Cl)cc3)ccc2O1`, -15.2% [at 1.1 µM, stronger effect = lower value] (inactive).
In the case of `Cc1ccc(S(=O)(=O)N(C)C[C@H]2OCCCC[C@@H](C)Oc3ccc(NS(=O)(=O)c4ccc(F)cc4)cc3C(=O)N([C@@H](C)CO)C[C@H]2C)cc1` it was -18.9% [at 0.5 µM, stronger effect = lower value] (inactive); in that of `C[C@@H]1CCCCO[C@H](CN(C)C(=O)Cc2ccccc2)[C@H](C)CN([C@@H](C)CO)C(=O)c2cc(NC(=O)Nc3ccc(C(F)(F)F)cc3)ccc2O1`, 13.6% (inactive); in that of `Cc1ccc(S(=O)(=O)Nc2ccc3c(c2)C(=O)N([C@H](C)CO)C[C@H](C)[C@H](CN(C)C(=O)c2ccccc2)OCCCC[C@H](C)O3)cc1`, -23.6% (inactive).
Regarding `COc1ccc(S(=O)(=O)Nc2ccc3c(c2)CC(=O)N([C@H](C)CO)C[C@H](C)[C@@H](CN(C)Cc2ccc(-c4ccccc4)cc2)O3)cc1`, the max activity was 36.7% [at 2.1 µM, stronger effect = lower value] (inactive).
Regarding `C[C@@H]1CCCCO[C@H](CN(C)S(=O)(=O)c2ccc(Cl)cc2)[C@@H](C)CN([C@@H](C)CO)C(=O)c2cc(NC(=O)CCC(F)(F)F)ccc2O1`, the max activity is 17.2% [at 2.1 µM, stronger effect = lower value] (inactive).
The value for `Cc1ccc(S(=O)(=O)Nc2ccc3c(c2)C(=O)N([C@@H](C)CO)C[C@@H](C)[C@H](CN(C)Cc2ccc(Cl)c(Cl)c2)OCCCC[C@@H](C)O3)cc1` was -18.1% [at 4.2 µM, stronger effect = lower value] (inactive).
For `CN1c2ccc(-c3ccc(C#N)cc3)cc2[C@@H]2[C@@H](CCN2C(=O)NC2CCCCC2)[C@@H]1CO`, the max activity was -6.17% [at 4.2 µM, stronger effect = lower value] (inactive).
In the case of `C[C@H]1CCCCO[C@H](CN(C)C(=O)Nc2ccc(C(F)(F)F)cc2)[C@@H](C)CN([C@@H](C)CO)C(=O)c2cc(NC(=O)c3ccncc3)ccc2O1` it was -23.2% [at 0.26 µM, stronger effect = lower value] (inactive).
The value for `COc1ccccc1S(=O)(=O)N(C)C[C@@H]1Oc2cc(C#CCC3CCCC3)ccc2S(=O)(=O)N([C@@H](C)CO)C[C@@H]1C` was -15.5% (inactive); that for `C[C@@H]1CN([C@H](C)CO)C(=O)c2cc(NC(=O)Nc3ccc(F)cc3)ccc2O[C@@H](C)CCCCO[C@H]1CN(C)C(=O)Nc1ccc(F)cc1` was 13.6% (inactive); that for `Cc1ccc(S(=O)(=O)N(C)C[C@H]2Oc3ccc(NC(=O)Nc4ccc(C(F)(F)F)cc4)cc3CC(=O)N([C@H](C)CO)C[C@@H]2C)cc1` was 49.2% [at 16 µM, stronger effect = lower value] (inactive).
Turning to `CCCN(C)C[C@H]1OCCCC[C@@H](C)Oc2ccc(NC(=O)c3ccccc3)cc2C(=O)N([C@H](C)CO)C[C@H]1C`, the max activity is 25.8% [at 0.5 µM, stronger effect = lower value] (inactive).
In the case of `C[C@@H]1CN([C@H](C)CO)S(=O)(=O)c2ccc(C#Cc3ccncc3)cc2O[C@H]1CN(C)C(=O)Nc1ccc2c(c1)OCO2`, the max activity is -26.8% [at 16 µM, stronger effect = lower value] (inactive).
In the case of `C[C@@H]1CN([C@H](C)CO)C(=O)c2cc(NC(=O)Nc3ccc(C(F)(F)F)cc3)ccc2O[C@@H](C)CCCCO[C@H]1CN(C)Cc1ccc(Cl)c(Cl)c1` it was 8.01% [at 8 µM, stronger effect = lower value] (inactive); in that of `C[C@H](CO)N1C[C@H](C)[C@H](CN(C)C(=O)NC2CCCCC2)OCCCC[C@H](C)Oc2ccc(NC(=O)Nc3ccc(C(F)(F)F)cc3)cc2C1=O`, 11.8% [at 2.1 µM, stronger effect = lower value] (inactive); in that of `C[C@@H]1CN([C@H](C)CO)C(=O)Cc2cc(NC(=O)Nc3ccc(F)cc3)ccc2O[C@@H]1CN(C)Cc1ccc(Cl)c(Cl)c1`, 27.5% (inactive).
In the case of `C[C@@H]1CN([C@@H](C)CO)C(=O)c2ccccc2-c2ccccc2CO[C@H]1CN(C)Cc1ccccc1C(F)(F)F` it was 28.3% [at 16 µM, stronger effect = lower value] (inactive); in that of `Cc1ccc(S(=O)(=O)Nc2ccc3c(c2)C(=O)N([C@@H](C)CO)C[C@H](C)[C@@H](CN(C)C(=O)Nc2ccc(C(F)(F)F)cc2)OCCCC[C@H](C)O3)cc1`, -5.62% (inactive); in that of `Cc1ccc(S(=O)(=O)N(C)C[C@@H]2Oc3c(NC(=O)c4ccc(-c5nccs5)cc4)cccc3C(=O)N([C@@H](C)CO)C[C@@H]2C)cc1`, 61.7% [at 0.26 µM, stronger effect = lower value] (inactive).
The value for `C[C@@H]1CN([C@H](C)CO)C(=O)Cc2cc(NC(=O)Cc3ccccc3)ccc2O[C@@H]1CN(C)Cc1ccc(C(F)(F)F)cc1` was -9.67% [at 0.26 µM, stronger effect = lower value] (inactive).
For `C[C@H](CO)N1C[C@H](C)[C@H](CN(C)Cc2ccc(Cl)c(Cl)c2)Oc2c(NS(=O)(=O)c3ccc(Cl)cc3)cccc2C1=O`, the max activity is 53.6% (inactive).
In the case of `C[C@@H]1CN([C@H](C)CO)C(=O)c2cc(NC(=O)c3ccncc3)ccc2O[C@@H](C)CCCCO[C@H]1CN(C)Cc1ccc(C(F)(F)F)cc1` it was 14.3% [at 0.5 µM, stronger effect = lower value] (inactive).
In the case of `C[C@@H]1CN([C@@H](C)CO)C(=O)c2cc(NS(=O)(=O)c3ccc(Cl)cc3)ccc2O[C@@H](C)CCCCO[C@H]1CN(C)Cc1ccc(C(F)(F)F)cc1` it was 22.1% [at 16 µM, stronger effect = lower value] (inactive); in that of `C[C@H]1CCCCO[C@@H](CN(C)C(=O)c2ccccc2)[C@@H](C)CN([C@@H](C)CO)C(=O)c2cc(NC(=O)Nc3ccc(C(F)(F)F)cc3)ccc2O1`, 13.2% [at 1.1 µM, stronger effect = lower value] (inactive).
In the case of `C[C@@H]1CN([C@@H](C)CO)C(=O)c2cc(NS(=O)(=O)c3ccccc3)ccc2O[C@@H](C)CCCCO[C@@H]1CN(C)Cc1ccc(C(F)(F)F)cc1` it was -5.59% (inactive); in that of `C[C@@H]1CN([C@H](C)CO)C(=O)c2cc(NC(=O)Nc3ccccc3)ccc2O[C@@H](C)CCCCO[C@H]1CN(C)Cc1ccc(Cl)c(Cl)c1`, -19.3% (inactive).
On to `C[C@@H]1CCCCO[C@@H](CN(C)Cc2ccc(Cl)c(Cl)c2)[C@H](C)CN([C@@H](C)CO)C(=O)c2cc(NC(=O)Cc3ccccc3)ccc2O1`, for which the max activity is -29.2% [at 16 µM, stronger effect = lower value] (inactive).
The value for `C[C@H]1CCCCO[C@H](CN(C)S(=O)(=O)c2ccc(Cl)cc2)[C@@H](C)CN([C@@H](C)CO)C(=O)c2cc(NS(=O)(=O)c3ccc(Cl)cc3)ccc2O1` was -21.5% (inactive); that for `C[C@@H]1CN([C@@H](C)CO)C(=O)c2cc(NC(=O)c3ccccc3)ccc2O[C@@H](C)CCCCO[C@H]1CN(C)Cc1ccc(C(F)(F)F)cc1` was -28.2% [at 0.26 µM, stronger effect = lower value] (inactive); that for `C[C@@H]1CCCCO[C@H](CN(C)C)[C@H](C)CN([C@H](C)CO)C(=O)c2cc(NC(=O)Nc3cccc4ccccc34)ccc2O1` was 24.8% [at 4.2 µM, stronger effect = lower value] (inactive).
`C[C@H](CO)N1C[C@H](C)[C@@H](CN(C)C(=O)NC2CCCCC2)Oc2cc(C#Cc3ccc(F)cc3)ccc2S1(=O)=O`: the max activity is 10.3% [at 2.1 µM, stronger effect = lower value] (inactive).
Consider `C[C@H]1CCCCO[C@@H](CN(C)C(=O)Nc2ccc(C(F)(F)F)cc2)[C@@H](C)CN([C@@H](C)CO)C(=O)c2cc(NS(=O)(=O)c3cn(C)cn3)ccc2O1`, for which the max activity is -16.1% (inactive).
`COc1ccccc1-c1ccc2c(c1)O[C@H](CN(C)Cc1ccc3c(c1)OCO3)[C@H](C)CN([C@@H](C)CO)S2(=O)=O`: the max activity is 20.4% [at 4.2 µM, stronger effect = lower value] (inactive).
On to `C[C@@H]1CCCCO[C@H](CN(C)C(=O)NC2CCCCC2)[C@@H](C)CN([C@@H](C)CO)C(=O)c2cc(NC(=O)Nc3ccc(C(F)(F)F)cc3)ccc2O1`, for which the max activity was 18.6% [at 2.1 µM, stronger effect = lower value] (inactive).
As for `C[C@@H]1CN([C@@H](C)CO)C(=O)Cc2cc(NS(=O)(=O)c3ccc(F)cc3)ccc2O[C@H]1CN(C)Cc1ccc(Oc2ccccc2)cc1`, the max activity was -22.3% [at 4.2 µM, stronger effect = lower value] (inactive).

These data come from PubChem BioAssay.
